Measured values: PubChem BioAssay (Tox21)
Records with an inconclusive call do not appear. Active and inactive are the calls of the source. Unless noted, the call rests on the fitted dose curve.

Columns and labels:
[1] = Nuclear factor erythroid 2-related factor 2/antioxidant responsive element (Nrf2/ARE) small molecule agonists: qHTS cell viability counter screen in human keratinocytes (AID 1919968; active means well fitted curve in the direction sought with a large enough effect in the repeat runs; an effect the other way counts as inactive or inconclusive; further: nearly all actives have a fitted effect of over 55% in size)
Method in brief: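 CellTiter-Fluor fluorescence, read 1 h after reagent, gave viability in the same wells as the ARE-luciferase assay. KeratinoSens cells (1,500/well) had 23 h compound exposure at 37 C/5% CO2 following 5 h plating.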

[2] = Nuclear factor erythroid 2-related factor 2/antioxidant responsive element (Nrf2/ARE) small molecule agonists: luciferase reporter gene qHTS assay in human keratinocytes (AID 1919969); further: nearly all actives have a fitted effect of over 35% in size
[3] = molecular target: Gonadotropin-releasing hormone receptor (Homo sapiens) (UniProt P30968); experiment: Human gonadotropin-releasing hormone receptor (GnRHR) small molecule agonists, calcium flux assay in GnRHR-HEK293 cells (AID 1920063); further: nearly all actives have a fitted effect of over 35% in size
Chain of Gonadotropin-releasing hormone receptor (Homo sapiens) (P30968 whole entry, looked up): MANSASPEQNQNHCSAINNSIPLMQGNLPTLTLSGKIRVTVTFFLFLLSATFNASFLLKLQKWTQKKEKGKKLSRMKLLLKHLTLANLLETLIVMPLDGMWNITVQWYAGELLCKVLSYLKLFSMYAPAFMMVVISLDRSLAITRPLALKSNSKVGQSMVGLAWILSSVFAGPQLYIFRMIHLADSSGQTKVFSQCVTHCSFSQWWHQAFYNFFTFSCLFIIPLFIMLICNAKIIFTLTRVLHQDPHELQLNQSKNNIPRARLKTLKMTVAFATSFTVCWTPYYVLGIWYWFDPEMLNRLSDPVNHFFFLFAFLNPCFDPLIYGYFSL
Method in brief: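 Agonist mode: compounds at 15 concentrations, in triplicate, went onto calcium dye-loaded GnRHR-HEK293 cells. Intracellular calcium was then followed as 480/540 nm fluorescence at 1 s intervals over 3 min.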

[4] = molecular target: KiSS-1 receptor (Homo sapiens) (UniProt Q969F8); experiment: Human kisspeptin (KISS1R) small molecule agonists, calcium flux assay in KISS1R-HEK293 cells (AID 1920064; active means well fitted curve in the direction sought with a large enough effect in the repeat runs; an effect the other way counts as inactive or inconclusive)
Chain of KiSS-1 receptor (Homo sapiens) (Q969F8 whole entry, looked up): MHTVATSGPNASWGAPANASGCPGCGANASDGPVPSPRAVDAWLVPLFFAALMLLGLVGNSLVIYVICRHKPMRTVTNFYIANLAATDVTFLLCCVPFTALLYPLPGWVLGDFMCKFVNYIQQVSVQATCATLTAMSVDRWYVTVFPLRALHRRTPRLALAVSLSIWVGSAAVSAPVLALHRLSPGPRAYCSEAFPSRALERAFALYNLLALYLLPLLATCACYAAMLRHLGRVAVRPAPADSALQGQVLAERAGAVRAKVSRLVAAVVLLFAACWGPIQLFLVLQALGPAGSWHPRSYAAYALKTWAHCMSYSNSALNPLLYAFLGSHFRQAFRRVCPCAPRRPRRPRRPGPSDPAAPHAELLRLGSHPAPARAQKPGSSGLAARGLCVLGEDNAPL
Method in brief: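 Agonist mode: intracellular calcium rise tracked at 1 s intervals over 3 min (480/540 nm) immediately after compound addition to dye-loaded KISS1R-HEK293 stable cells. Each compound tested at 15 concentrations in triplicate.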

[5] = G protein-coupled receptor (GPCR) small molecule agonists, calcium flux assay: HEK293 wild type cell line counter screen (AID 1920065)
Method in brief: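 Calcium flux counter screen: compound added in agonist mode at 15 concentrations in triplicate to dye-loaded parental HEK293 cells. Fluorescence (480/540) read kinetically for 3 min; ATP served as positive control.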

[6] = p53 small molecule agonists, cell-based qHTS assay with human liver microsomes (AID 1963577)
Method in brief: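 Compounds act here after metabolic activation: human liver microsomes and NADPH, both at 0.5 mg/mL final, were co-added to p53RE-bla cells. Incubation ran 16 h at 37 C, followed by LiveBLAzer detection.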

[7] = p53 small molecule agonists, cell-based qHTS assay with rat liver microsomes (AID 1963578)
Method in brief: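 Read-out is beta-lactamase reporter fluorescence (LiveBLAzer, 2 h, room temperature, dark) in p53RE-bla cells treated 16 h at 37 C with compound, rat liver microsomes and NADPH, both 0.5 mg/mL final.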

[8] = p53 small molecule agonists, cell-based qHTS assay with human liver microsomes: qHTS cell viability counter screen (AID 1963579); further: nearly all actives have a fitted effect of over 45% in size
Method in brief: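 Cells carrying the p53 response-element beta-lactamase reporter are treated for 16 h at 37 C with test compounds in the presence of human liver microsomes and NADPH (both 0.5 mg/mL final); ATP-based CellTiter-Glo luminescence then reports viability.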

[9] = p53 small molecule agonists, cell-based qHTS assay with rat liver microsomes: qHTS cell viability counter screen (AID 1963580); further: nearly all actives have a fitted effect of over 45% in size
Method in brief: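 Cytotoxicity counter screen: intracellular ATP read by CellTiter-Glo luminescence in the p53 reporter wells. HCT-116 p53RE-bla cells were treated for 16 h at 37 C alongside rat liver microsomes and NADPH, each 0.5 mg/mL final.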

[10] = p53 small molecule agonists, cell-based qHTS assay: qHTS cell viability counter screen (AID 1963581); further: nearly all actives have a fitted effect of over 45% in size
Method in brief: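 Counter screen read by CellTiter-Glo luminescence (ATP content, 30 min at room temperature), run in the same wells as the beta-lactamase reporter read. HCT-116 p53RE-bla cells saw compounds for 16 h at 37 C.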

[11] = p53 small molecule agonists, cell-based qHTS assay (AID 1963582; active means well fitted activation curve with a large enough effect in the signal ratio in the repeat runs, not every such curve was filed as active; the % refers to the signal ratio)
Method in brief: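 Read-out is beta-lactamase FRET fluorescence after 2 h at room temperature with LiveBLAzer B/G substrate. p53 response element-bla cells were treated 16 h at 37 C with compounds in DMSO, added 5 h after seeding.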

[12] = molecular target: 5-hydroxytryptamine receptor 2A (Homo sapiens) (UniProt P28223); experiment: 5-hydroxytryptamine receptor 2A (HTR2A) small molecule antagonists, cell-based qHTS assay (AID 1963586); further: nearly all actives have a fitted effect of over 45% in size
Chain of 5-hydroxytryptamine receptor 2A (Homo sapiens) (P28223 whole entry, looked up): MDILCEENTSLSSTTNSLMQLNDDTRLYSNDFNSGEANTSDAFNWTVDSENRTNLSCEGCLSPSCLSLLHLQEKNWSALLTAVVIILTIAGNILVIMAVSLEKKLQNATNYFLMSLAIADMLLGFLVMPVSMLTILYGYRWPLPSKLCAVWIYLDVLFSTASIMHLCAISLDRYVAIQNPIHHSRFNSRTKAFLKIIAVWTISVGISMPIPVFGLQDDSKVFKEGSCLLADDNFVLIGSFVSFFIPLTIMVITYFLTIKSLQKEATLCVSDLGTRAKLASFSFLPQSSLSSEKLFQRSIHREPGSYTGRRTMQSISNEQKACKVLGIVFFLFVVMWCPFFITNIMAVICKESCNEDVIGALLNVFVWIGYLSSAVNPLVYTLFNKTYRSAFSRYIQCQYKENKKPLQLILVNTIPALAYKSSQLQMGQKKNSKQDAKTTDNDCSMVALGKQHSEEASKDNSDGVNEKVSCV
Method in brief: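 CHO cells stably expressing human HTR2A were plated for 18 h at 37 C, then loaded with calcium dye for 1 h. Compounds were preincubated 5 min at room temperature before DOI (4 nM solution) was added. Kinetic fluorescence was read for 3 min.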

[13] = molecular target: 5-hydroxytryptamine receptor 2A (Homo sapiens) (UniProt P28223); experiment: 5-hydroxytryptamine receptor 2A (HTR2A) small molecule agonists, cell-based qHTS assay (AID 1963587); further: nearly all actives have a fitted effect of over 30% in size
Method in brief: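 Kinetic calcium-flux fluorescence (2 min, 1 sec intervals) after compound addition in agonist mode. HTR2A-CHO cells were cultured 18 h, then dye-loaded 1 h at 37 C.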

[14] = molecular target: Muscarinic acetylcholine receptor M1 (Homo sapiens) (UniProt P11229); experiment: Cholinergic receptor muscarinic 1 (CHRM1) small molecule antagonists, cell-based qHTS assay (AID 1963588); further: nearly all actives have a fitted effect of over 40% in size
Chain of Muscarinic acetylcholine receptor M1 (Homo sapiens) (P11229 whole entry, looked up): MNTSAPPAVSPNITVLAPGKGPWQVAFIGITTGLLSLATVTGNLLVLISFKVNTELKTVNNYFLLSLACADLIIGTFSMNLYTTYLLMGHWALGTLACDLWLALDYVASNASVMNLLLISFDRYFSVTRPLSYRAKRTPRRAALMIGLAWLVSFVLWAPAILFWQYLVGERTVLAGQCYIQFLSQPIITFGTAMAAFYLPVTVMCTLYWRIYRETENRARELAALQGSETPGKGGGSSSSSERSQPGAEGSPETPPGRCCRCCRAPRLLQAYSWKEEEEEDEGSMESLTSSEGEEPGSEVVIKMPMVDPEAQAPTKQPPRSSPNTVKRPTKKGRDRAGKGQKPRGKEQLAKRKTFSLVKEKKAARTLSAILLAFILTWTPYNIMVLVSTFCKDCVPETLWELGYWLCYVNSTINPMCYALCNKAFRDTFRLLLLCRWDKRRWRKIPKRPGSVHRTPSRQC
Method in brief: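 Compounds were tested at 15 concentrations in three independent runs. Dye-loaded CHRM1-CHO cells were exposed 5 min at room temperature before stimulation by acetylcholine added at 50nM. Intracellular calcium was read kinetically on FDSS for 3 min.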

[15] = molecular target: Muscarinic acetylcholine receptor M1 (Homo sapiens) (UniProt P11229); experiment: Cholinergic receptor muscarinic 1 (CHRM1) small molecule agonists, cell-based qHTS assay (AID 1963589); further: nearly all actives have a fitted effect of over 35% in size
Method in brief: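 Agonist-mode calcium-flux screen: compounds at 15 concentrations, three independent runs, were pin-transferred onto dye-loaded human CHRM1-CHO cells. Fluorescence was then recorded kinetically every second over minutes.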

[16] = cAMP Responsive Elements (CRE) small molecule agonists, cell-based qHTS assay (AID 1963590)
Method in brief: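 Agonist mode: compound added to CRE-bla HEK 293T cells (2,000/well, 18 h after plating) for 3 h at 37 C/5% CO2. Reporter activity detected via FRET beta-lactamase substrate, 2 h room-temperature loading.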

[17] = cAMP Responsive Elements (CRE) small molecule antagonists, cell-based qHTS assay (AID 1963591; active means well fitted inhibition curve with a large enough effect in the signal ratio in the repeat runs, not every such curve was filed as active; the % refers to the signal ratio)
Method in brief: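 Antagonist mode: compounds are added alongside the adenylyl cyclase activator NKH477 (0.25 uM final) to CRE-bla HEK293T cells for 3 h. LiveBLAzer FRET substrate, 2 h at room temperature, reports bla expression.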

[18] = molecular target: Beta-2 adrenergic receptor (Homo sapiens) (UniProt P07550); experiment: Adrenergic beta2 receptor (ADRB2) small molecule antagonists, cell-based qHTS assay (AID 1963592); further: series mostly up to about 92 µM; nearly all actives have a fitted effect of over 50% in size
Chain of Beta-2 adrenergic receptor (Homo sapiens) (P07550 whole entry, looked up): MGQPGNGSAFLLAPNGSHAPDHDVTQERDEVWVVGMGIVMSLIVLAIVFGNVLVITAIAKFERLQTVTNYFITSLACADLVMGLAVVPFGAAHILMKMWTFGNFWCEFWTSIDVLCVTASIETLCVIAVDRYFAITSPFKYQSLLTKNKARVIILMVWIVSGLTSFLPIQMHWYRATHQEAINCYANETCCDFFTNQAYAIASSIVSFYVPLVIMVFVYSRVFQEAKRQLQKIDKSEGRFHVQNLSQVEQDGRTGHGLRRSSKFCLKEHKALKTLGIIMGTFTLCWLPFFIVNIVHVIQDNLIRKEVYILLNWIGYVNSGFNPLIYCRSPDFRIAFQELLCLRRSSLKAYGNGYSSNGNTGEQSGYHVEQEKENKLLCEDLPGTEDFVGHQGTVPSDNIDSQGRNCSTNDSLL
Method in brief: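 Assay format: CHO-ADRB2 cells, 18-20hr seeding at 37C/5% CO2, then compound plus 1nM isoproterenol agonist mix for 0.5hr RT. Homogeneous time-resolved fluorescence cAMP detection after 1hr, expressed as 665/615 nm ratio.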

[19] = molecular target: D(2) dopamine receptor (Homo sapiens) (UniProt P14416); experiment: Dopamine D2 receptor (DRD2) small molecule antagonists, cell-based qHTS assay (AID 1963595; active means well fitted inhibition curve with a large enough effect in the signal ratio in the repeat runs, with a control signal flat; the % refers to the signal ratio)
Chain of D(2) dopamine receptor (Homo sapiens) (P14416 whole entry, looked up): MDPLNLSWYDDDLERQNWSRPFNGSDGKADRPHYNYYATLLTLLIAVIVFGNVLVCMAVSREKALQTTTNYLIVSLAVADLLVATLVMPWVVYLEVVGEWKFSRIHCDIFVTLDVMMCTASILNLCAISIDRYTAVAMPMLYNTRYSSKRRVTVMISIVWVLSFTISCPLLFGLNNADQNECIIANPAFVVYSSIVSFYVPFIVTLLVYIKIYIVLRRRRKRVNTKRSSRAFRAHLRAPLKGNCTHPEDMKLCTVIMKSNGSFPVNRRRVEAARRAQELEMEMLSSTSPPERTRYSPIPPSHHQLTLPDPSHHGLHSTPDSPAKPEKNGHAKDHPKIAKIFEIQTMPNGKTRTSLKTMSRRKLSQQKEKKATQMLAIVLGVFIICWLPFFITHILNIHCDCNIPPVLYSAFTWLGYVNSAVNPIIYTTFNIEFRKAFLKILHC
Method in brief: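 Cells were plated and grown for 24 h at 37 °C. Ro20-1724 (0.1 mM final) went in first, then compound for 10 min. NKH477 (200 nM) with quinpirole (12 nM) followed for 30 min at RT, then HTRF detection reagents for 1 h.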

[20] = molecular target: D(2) dopamine receptor (Homo sapiens) (UniProt P14416); experiment: Dopamine D2 receptor (DRD2) small molecule agonists, cell-based qHTS assay (AID 1963594); further: nearly all actives have a fitted effect of over 35% in size
Method in brief: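 cAMP accumulation in DRD2-HEK293 cells measured by HTRF after 1 h detection; compounds added 10 min before NKH477 (200nM […]) forskolin-analogue stimulation, 30 min at room temperature, with Ro20-1724 present at 0.1 mM final.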
On the % scale 0 is the no-effect control and ±100 the full control effect.

CCCCCCCCCCCCCC=O
inactive: activity change, negative = cytotoxicity [1] -1.13% [at 8.39 µM] | activity, positive = activation [2] 0.0623% [at 8.39 µM] | activity change [3] -0.408% [at 5.22 µM, active compounds read high] | activation [4] 0.0205% [at 6.97 µM] | activation [5] 0.0655% [at 5.23 µM] | activation [6] 0.781% [at 5.99 µM] | activation [7] -2.08% [at 5.99 µM] | activity change, negative = cytotoxicity [8] -3.87% [at 5.99 µM] | activity change, negative = cytotoxicity [9] 0.418% [at 5.99 µM] | activity change, negative = cytotoxicity [10] -2.03% [at 5.99 µM] | activation [11] 5.85% [at 5.99 µM] | activity, negative = inhibition [12] 4.12% [at 5.62 µM] | activation [13] -1.86% [at 7.02 µM] | activity, negative = inhibition [14] 4.29% [at 5.58 µM] | activation [15] 0.649% [at 6.97 µM] | activation [16] -0.0207% [at 8.39 µM] | activity change, negative = inhibition [17] 0.604% [at 8.39 µM] | activity change, negative = inhibition [18] 0.833% [at 8.39 µM] | activity change, negative = inhibition [19] 7.61% [at 8.38 µM]

O=C(O)c1cccc(C(=O)O)n1
inactive: Potency [1] | Potency [2] | Potency [3] | outcome [4] | outcome [5] | Potency [6] | Potency [7] | Potency [8] | Potency [9] | Potency [10] | Potency [11] | Potency [12] | Potency [13] | Potency [14] | Potency [15] | Potency [16] | Potency [17] | Potency [18] | Potency [19]

CC(C)=CC1CC(C)CCO1 (stereo not drawn)
inactive: Potency [1] | Potency [2] | Potency [3] | outcome [4] | outcome [5] | Potency [6] | Potency [7] | Potency [8] | Potency [9] | Potency [10] | Potency [11] | Potency [12] | Potency [13] | Potency [14] | Potency [15] | Potency [16] | Potency [17] | Potency [18] | Potency [20] | Potency [19]

CCC(O)C(C)(C)C (stereo not drawn)
inactive: Potency [1] | Potency [2] | Potency [3] | outcome [4] | outcome [5] | Potency [6] | Potency [7] | Potency [8] | Potency [9] | Potency [10] | Potency [11] | Potency [12] | Potency [13] | Potency [14] | Potency [15] | Potency [16] | Potency [17] | Potency [18] | Potency [20] | Potency [19]

CCCCCCCCCCCCCCN(C)C
inactive: activity change, negative = cytotoxicity [1] 2.19% [at 19 µM] | activity, positive = activation [2] 2.64% [at 19 µM] | activity change [3] -0.071% [at 11.8 µM, active compounds read high] | activation [4] 2.68% [at 15.8 µM] | activation [5] -0.129% [at 11.8 µM] | activation [6] -0.299% [at 13.5 µM] | activation [7] -1.12% [at 13.6 µM] | activity change, negative = cytotoxicity [8] 6.35% [at 13.5 µM] | activity change, negative = cytotoxicity [9] -0.358% [at 13.5 µM] | activity change, negative = cytotoxicity [10] 1.73% [at 13.5 µM] | activation [11] -0.74% [at 13.5 µM] | activity, negative = inhibition [12] 2.96% [at 12.7 µM] | activation [13] 12% [at 15.9 µM] | activity, negative = inhibition [14] 5.47% [at 12.6 µM] | activation [15] 0.401% [at 15.8 µM] | activation [16] -0.847% [at 19 µM] | activity change, negative = inhibition [17] -9.63% [at 18.9 µM] | activity change, negative = inhibition [18] -1.54% [at 19 µM] | activation [20] 0.215% [at 19 µM] | activity change, negative = inhibition [19] -0.238% [at 18.9 µM]

CC(=O)C1CCCCC1=O (stereo not drawn)
inactive: Potency [1] | Potency [2] | Potency [3] | outcome [4] | outcome [5] | Potency [6] | Potency [7] | Potency [8] | Potency [9] | Potency [10] | Potency [11] | Potency [12] | Potency [13] | Potency [14] | Potency [15] | Potency [16] | Potency [17] | Potency [18] | Potency [20] | Potency [19]

Cc1cc(=O)oc2cc(O[C@@H]3SC[C@@H](O)[C@H](O)[C@H]3O)ccc12
inactive: Potency [1] | Potency [2] | Potency [3] | outcome [4] | outcome [5] | Potency [6] | Potency [7] | Potency [8] | Potency [9] | Potency [10] | Potency [11] | Potency [12] | Potency [13] | Potency [14] | Potency [15] | Potency [16] | Potency [17] | Potency [18] | Potency [20] | Potency [19]
